The nature of experiment [1]: inhibitors of TNFa-induced NFkB p65 translocation, primary screen, imaging, HUVEC, MLSMR starter and 10KST1 sets (AID 438;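 active = inhibition above 20% together with a positive visual image hit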;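 note: compound added about 3h40 before a 20 min TNFalpha stimulation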;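 for inhibition: signal is the nuclear over cytoplasmic p65 intensity ratio per well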). Particulars: HUVEC TNFa-induced p65 nuclear translocation; cell count: measured here: nuclei count (cytotoxicity indicator), at 2.08 µM; inhibition: at 2 µM, stronger effect = higher value, 0% TNFa-plus-vehicle, 100% no-TNFa wells.
Experiment [2] in a line: reduction of polyQ htt aggregates in cells – imaging, exon1htt(103Q)mCFP cells, high-content imaging, primary screen (AID 483;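 active = visual image review flags a hit and inhibition of aggregation exceeds 20%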;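 note: compound exposure lasted 3 days before fixation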;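 for nuclei count: percent of the per-plate median nuclei count of sample wells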). Particulars: exon1htt(103Q)mCFP cell line, aggregate imaging, at 2 µM; inhibition of aggregation: stronger effect = higher value; nuclei count: measured here: cell count, toxicity.
A short description of experiment [3]: endothelial E-selectin expression blockers – imaging, HUVEC, immunofluorescence, MLSMR starter and 10KST1 sets, primary screen (AID 487;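 active = visually confirmed hit in the image check and inhibition above 20%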;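 for inhibition: signal is fraction of cell area covered by stained E-selectin grains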;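 for nuclei count: 100% = median nuclei count of all wells on the same plate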). Particulars: HUVEC TNFalpha-induced E-selectin immunofluorescence imaging, at 2 µM; inhibition: stronger effect = higher value; nuclei count: measured here: cell number, toxicity.
Experiment [4] concerns the target Voltage-gated potassium channel subunit beta-2 (Rattus norvegicus) (UniProt P62483). Nature of the experiment: inhibitors of rat Kvbeta2 reductase activity – biochemical, NADPH fluorescence, primary screen (AID 622;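 active = fluorescence slope higher than the sample average by over 3 SD, cut at about -0.22 in these data, passing the limit was not always enough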;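 note: slope of raw intensity against log time taken from 70 to 1610 s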). Particulars: recombinant KvBeta, 4-cyanobenzaldehyde reduction, at 10 µM, stronger effect = higher value.
Experiment [5] has the same target. Nature of the experiment: enhancers of rat Kvbeta2 NADPH turnover – biochemical, NADPH fluorescence, primary screen (AID 623).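 Note: fluorescence intensity change per second fitted from 20 to 320 s.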 Particulars: Recombinant KvBeta, NADPH fluorescence decrease slope, 10 min; at 10 µM; stronger effect = lower value.
Experiment [6] addresses Alpha-2C adrenergic receptor (Homo sapiens) (UniProt P18825). Nature of the experiment: compounds altering alpha2C-coupled GIRK flux – cell-based, HEK293 alpha2C/GIRK1/2, thallium flux, primary screen (AID 624;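 active = fluorescence slope after compound addition differing from the mean of all screened samples at 99.7% confidence, in either direction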;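 note: slope of fluorescence ratio to pre-addition baseline per second over 15 to 24 s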). Particulars: thallium flux BTC fluorescence, at 10 µM, actives lie on both sides.
Experiment [7] is described as follows: blockers of RIG-like receptor reporter activation – cell-based, Sendai virus stimulus, luciferase, 10K MLSCN set, TLR/RLR signaling modifier project, primary screen (AID 602276;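 active = inhibition at or above 50% at 10 µM; inactive = inhibition below 50%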;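 note: firefly luciferase from ISG56 promoter only with Renilla not read in this screen; 0% = Sendai virus plus DMSO and 100% = medium plus DMSO without virus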). As to conditions: HEK293 RL24 IRF3 luciferase reporter, at 10 µM, stronger effect = higher value. On the technique in general: Reporter assays use an easily measured gene product as a stand-in for the process of interest.

A short description of experiment [8]: TLR3 IRF3 reporter activation blockers – cell-based, poly I:C stimulus, luciferase, 10K MLSCN set, primary screen (AID 602277;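 active = inhibition of the reporter signal at or above 50%; inactive = inhibition below 50%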). As to conditions: HEK293-TLR3 RL24 IRF3 luciferase reporter, at 10 µM, stronger effect = higher value.

Calls of active or inactive are those of the source.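 Rule for the calls, unless noted: active = NADPH fluorescence slope more negative than the mean of all samples by about 3 SD, 99.7% confidence; inactive = the rest.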

The inhibition is the change of the read-out against control, counted positive when it falls.

Sequence of Alpha-2C adrenergic receptor (Homo sapiens) (P18825 whole entry, looked up): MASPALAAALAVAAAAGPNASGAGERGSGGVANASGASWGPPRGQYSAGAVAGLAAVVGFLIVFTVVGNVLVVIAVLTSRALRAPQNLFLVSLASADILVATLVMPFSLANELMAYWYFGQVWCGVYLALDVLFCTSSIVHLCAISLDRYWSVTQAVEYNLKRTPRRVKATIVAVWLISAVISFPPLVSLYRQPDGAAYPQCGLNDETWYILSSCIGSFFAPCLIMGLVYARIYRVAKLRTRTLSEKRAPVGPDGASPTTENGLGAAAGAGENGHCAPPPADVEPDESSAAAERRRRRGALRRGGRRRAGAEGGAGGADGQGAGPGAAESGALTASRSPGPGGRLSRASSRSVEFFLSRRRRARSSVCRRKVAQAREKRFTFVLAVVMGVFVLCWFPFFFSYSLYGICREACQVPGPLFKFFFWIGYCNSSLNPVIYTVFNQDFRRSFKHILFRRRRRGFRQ
Sequence of Voltage-gated potassium channel subunit beta-2 (Rattus norvegicus) (P62483 whole entry, looked up): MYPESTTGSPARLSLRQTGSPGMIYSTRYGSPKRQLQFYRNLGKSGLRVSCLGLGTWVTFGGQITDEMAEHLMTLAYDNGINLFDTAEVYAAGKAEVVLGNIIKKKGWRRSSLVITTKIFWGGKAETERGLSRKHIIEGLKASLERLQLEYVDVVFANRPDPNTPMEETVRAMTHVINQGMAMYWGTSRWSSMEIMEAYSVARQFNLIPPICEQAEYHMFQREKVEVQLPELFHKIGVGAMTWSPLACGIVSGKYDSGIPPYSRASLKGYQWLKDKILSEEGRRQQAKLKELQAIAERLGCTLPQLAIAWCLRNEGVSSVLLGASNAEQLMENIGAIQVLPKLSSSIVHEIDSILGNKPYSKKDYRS

With `O=C(CC1(O)C(=O)Nc2ccccc21)c1ccc2c(c1)OCO2` (configuration not stated), the cell count in experiment [1] came out at 484. The inhibition was 4.5% (inactive) in experiment [1], -22.5% (inactive) in experiment [3], 10.1% (inactive) in experiment [7] and 35.2% (inactive) in experiment [8]. The inhibition of aggregation in experiment [2] was -8.1% (inactive). For the same molecule, the nuclei count worked out at 102% in experiment [2] and 110% in experiment [3]. The fluorescence slope in experiment [4] is -0.384 (inactive). Moreover, in experiment [5], the NADPH fluorescence slope is 2.8e-06 (inactive). Also, the slope in experiment [6] is 0.00339 (inactive).
`Cc1ccc(NC(=O)COS(=O)c2ccc(C)cc2)cc1` (configuration not stated): the cell count in experiment [1] was found to be 420. Also, the inhibition was 5.8% (inactive) in experiment [1], -11.2% (inactive) in experiment [3], 6.94% (inactive) in experiment [7] and -1.39% (inactive) in experiment [8]. In addition, the inhibition of aggregation in experiment [2] was 2.9% (inactive). The nuclei count in experiment [2] turned out to be 94.3%; in experiment [3] it was 125%. The fluorescence slope in experiment [4] is -0.58 (inactive). The NADPH fluorescence slope in experiment [5] was -2e-05 (inactive). In experiment [6], the slope is 0.00583 (inactive).
Turning to `COCCCNC(=O)CC1Oc2ccccc2NC1=O` (configuration not stated), the cell count in experiment [1] was determined as 762. The inhibition in experiment [1] was 0% (inactive); in experiment [3], -48.7% (inactive); in experiment [7], 14.8% (inactive); in experiment [8] it was 33.9% (inactive). Moreover, the inhibition of aggregation in experiment [2] is 13.4% (inactive). Further, the results for the nuclei count in experiment [2] and in experiment [3] were 87.3% and 112%, respectively. Further, in experiment [4], the fluorescence slope is -0.54 (inactive). The NADPH fluorescence slope in experiment [5] was -5.2e-05 (inactive). Further, in experiment [6], the slope is 0.00685 (inactive).
In the case of `CC1=NC(Nc2nc(C)c3ccccc3n2)=NC(C)(C)C1`, the cell count in experiment [1] turned out to be 391. Further, the inhibition in experiment [1] is 1.5% (inactive); in experiment [3] it was -13% (inactive); in experiment [7] it was 3.86% (inactive); in experiment [8], 1.48% (inactive). In experiment [2], the inhibition of aggregation was -1.8% (inactive). Moreover, the nuclei count in experiment [2] came out at 94%; in experiment [3] it was 111%. For the same molecule, the fluorescence slope in experiment [4] is -0.462 (inactive). Besides, the NADPH fluorescence slope in experiment [5] is 6.6e-05 (inactive). Besides, the slope in experiment [6] is 0.00711 (inactive).
Consider `CCn1c(CSc2nnc(-c3cccnc3)n2-c2ccccc2C)nc2cc(C(=O)O)ccc21`, for which the cell count in experiment [1] came to 463. Besides, the inhibition in experiment [1] was -13.1% (inactive); in experiment [3], -22.2% (inactive); in experiment [7], 2.24% (inactive); in experiment [8] it was 9.03% (inactive). The inhibition of aggregation in experiment [2] is 5.1% (inactive). For the same molecule, the nuclei count was found to be 101% in experiment [2] and 161% in experiment [3]. In addition, the fluorescence slope in experiment [4] is -0.509 (inactive). For the same molecule, the NADPH fluorescence slope in experiment [5] is -0.000162 (inactive). Further, in experiment [6], the slope was 0.00507 (inactive).
For `CCc1nnc(NC(=O)CSc2nnc(-c3ccoc3C)n2CC(C)C)s1`, in experiment [1], the cell count stood at 714. Besides, the inhibition in experiment [1] was 3.2% (inactive); in experiment [3], 15.4% (inactive); in experiment [7] it was 16.7% (inactive); in experiment [8], 15.3% (inactive). For the same molecule, in experiment [2], the inhibition of aggregation is -3.8% (inactive). Moreover, the nuclei count in experiment [2] came out at 110%; in experiment [3], 91%. The fluorescence slope in experiment [4] is -0.367 (inactive). The NADPH fluorescence slope in experiment [5] is 4.9e-06 (inactive). The slope in experiment [6] is 0.0051 (inactive).
As for `CC1CCCN(C(=O)CN2CCN(C(=O)c3ccco3)CC2)C1` (configuration not stated), the cell count in experiment [1] came to 238. Further, the inhibition in experiment [1] was 0.4% (inactive); in experiment [3], -18.8% (inactive); in experiment [7] it was 7.97% (inactive); in experiment [8], 14.7% (inactive). For the same molecule, the inhibition of aggregation in experiment [2] was 20.8% (inactive). The nuclei count worked out at 76% in experiment [2] and 152% in experiment [3]. Further, in experiment [4], the fluorescence slope is -0.596 (inactive). Besides, the NADPH fluorescence slope in experiment [5] is -6.2e-05 (inactive). Moreover, in experiment [6], the slope is 0.00367 (inactive).
Consider `Cc1cccc(NC(=O)c2cc3ccccc3o2)c1`, for which the cell count in experiment [1] is 549. The inhibition in experiment [1] is -23% (inactive); in experiment [3], 15.3% (inactive); in experiment [7], -17.2% (inactive); in experiment [8] it was -74.5% (inactive). Further, the inhibition of aggregation in experiment [2] was 10.7% (inactive). Besides, the nuclei count came out at 103% in experiment [2] and 157% in experiment [3]. Moreover, the fluorescence slope in experiment [4] was -0.506 (inactive). Besides, the NADPH fluorescence slope in experiment [5] is 1.8e-05 (inactive). In addition, in experiment [6], the slope was 0.00578 (inactive).
For `CC(CCc1ccccc1)NC(=O)c1ccc(Br)o1` (configuration not stated), in experiment [1], the cell count came to 570. The inhibition in experiment [1] was -7.8% (inactive); in experiment [3], -78.2% (inactive); in experiment [7], 7.34% (inactive); in experiment [8], 9.03% (inactive). Further, in experiment [2], the inhibition of aggregation is 2.5% (inactive). The nuclei count in experiment [2] stood at 83.4%; in experiment [3], 95.1%. In addition, the fluorescence slope in experiment [4] is -0.449 (inactive). For the same molecule, the NADPH fluorescence slope in experiment [5] is -3.4e-05 (inactive). Also, the slope in experiment [6] is 0.00563 (inactive).
Turning to `COc1ccc(NC(=O)c2cnc3n(c2=O)CCS3)cc1OC`, the cell count in experiment [1] was 484. Also, the inhibition in experiment [1] was -3.4% (inactive); in experiment [3], -9.5% (inactive); in experiment [7], -2.41% (inactive); in experiment [8] it was -20.9% (inactive). Moreover, the inhibition of aggregation in experiment [2] was -15% (inactive). Also, the nuclei count stood at 92.4% in experiment [2] and 98.8% in experiment [3]. Further, the fluorescence slope in experiment [4] was -0.515 (inactive). For the same molecule, the NADPH fluorescence slope in experiment [5] was -3.9e-05 (inactive). In addition, the slope in experiment [6] was 0.00659 (inactive).
As for `Cc1cc(OCC(O)CN2CCN(CCO)CC2)ccc1C(C)C` (configuration not stated), the cell count in experiment [1] came to 428. Moreover, the inhibition in experiment [1] is -0.5% (inactive); in experiment [3], 24% (inactive); in experiment [7] it was 9.34% (inactive); in experiment [8], 29.3% (inactive). For the same molecule, in experiment [2], the inhibition of aggregation was 16.4% (inactive). For the same molecule, the results for the nuclei count in experiment [2] and in experiment [3] were 94.9% and 93.2%, respectively. Further, in experiment [4], the fluorescence slope is -0.439 (inactive). For the same molecule, in experiment [5], the NADPH fluorescence slope is -3.1e-05 (inactive). In addition, the slope in experiment [6] is 0.00431 (inactive).
Turning to `COc1ccc(C2(C(=O)Nc3cc(C)on3)CCOCC2)cc1`, in experiment [1], the cell count is 312. The inhibition was 0.4% (inactive) in experiment [1], -51.8% (inactive) in experiment [3], 13.8% (inactive) in experiment [7] and 5.89% (inactive) in experiment [8]. Besides, the inhibition of aggregation in experiment [2] was 10.1% (inactive). Besides, the nuclei count in experiment [2] came out at 108%; in experiment [3], 134%. Also, the fluorescence slope in experiment [4] is -0.388 (inactive). Also, the NADPH fluorescence slope in experiment [5] is -4.8e-05 (inactive). The slope in experiment [6] is 0.00489 (inactive).
